Reference: PubChem BioAssay AID1822 (The Scripps Research Institute Molecular Screening Center, 2009)
Among all 290,000 compounds or so, about 3,500 (1.2%) were called active.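 The calls were made as follows: active = inhibition above the campaign mean inhibition over all tested compounds plus 3 SD (cut at about 28% in these data); inactive = the rest.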 Many of the other results were omitted from the sample, so actives are more common in it than they were.

The compounds below were run on M18 aspartyl aminopeptidase (Plasmodium falciparum 3D7) (assay: PfM18AAP inhibitors, malaria aminopeptidase, primary screen, biochemical, QFRET, recombinant enzyme (AID 1822;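 also: 0% = plate median of test compound wells and 100% = 2 mM ZnCl2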)). Conditions: H-Glu-NHMec fluorogenic cleavage, at 7.35 µM, stronger effect = higher value.
`O=C(N/N=C/c1c[nH]c2ccccc12)c1ccccc1O` was tested, and the inhibition was 9.89% (inactive). With `O=C(N/N=C/c1c[nH]c2ccccc12)c1cc2ccccc2o1` the inhibition was -7.84% (inactive). With `CC(=O)N1c2ccc(S(=O)(=O)N3CCC(C(=O)NC4CCCCC4C)CC3)cc2CC1C` (stereo not drawn) the inhibition was 17.8% (inactive). In the case of `Cc1ccc(C)c(NC(=O)CCC(=O)NNC(=O)c2cccs2)c1`, the inhibition is reported as -0.77% (inactive). For `CCCc1nc2ccccc2c(=O)n1NC(=O)c1c(O)c2ccccc2[nH]c1=O`, the inhibition was -1.38% (inactive). For `Cc1ccc(N(C(=O)c2snc(C(N)=O)c2N)C(C(=O)NCC2CCCO2)c2c[nH]c3ccccc23)cc1` (stereo not drawn), the inhibition was 2.71% (inactive). `Cc1ccc(C)c(NC(=O)NNC(=O)c2ccc3ccccc3c2O)c1` was tested, and the inhibition was 41% (active). With `C/C(=C\C(=O)c1cccnc1)Nc1ccc(C)c(C)c1` the inhibition was 1.47% (inactive). `CNC(=S)NNC(=O)c1ccc(N(C)C)cc1` was tested, and the inhibition was 37.4% (active). With `Oc1ccc(Br)cc1/C=N/Nc1ccccn1` the inhibition was 15.5% (inactive). With `CC(=O)Nc1ccc(Nc2c3ccccc3nc3ccccc23)cc1` the inhibition was 4.35% (inactive). `COc1ccc(NS(=O)(=O)c2cc(C(=O)Nc3ccccc3C(=O)O)ccc2C)cc1` was tested, and the inhibition was 1.9% (inactive). In the case of `Oc1ccc(/C=N/Nc2ccc(C(F)(F)F)cn2)cc1O`, the inhibition is reported as 34.4% (active). With `COc1cccc(OCC(=O)NNC(=O)c2cnccn2)c1` the inhibition was 0.44% (inactive). In the case of `Cc1cccc([C@@H]2[C@@H]3C(=O)N(Cc4ccccc4)C(=O)[C@@H]3[C@]3(C)C(=O)N(c4ccc(Br)cc4)C(=O)N23)c1`, the inhibition is reported as -12% (inactive). `COc1ccc(/C=N/S(=O)(=O)c2ccccc2)cc1OC` was tested, and the inhibition was -9.39% (inactive). For `CCC(C)Sc1nc2c(cnn2-c2ccc(F)cc2)c(=O)[nH]1` (stereo not drawn), the inhibition was 1.81% (inactive). With `CSc1ccc(CCNC(=O)CS(=O)(=O)Cc2nc(-c3ccccc3F)oc2C)cc1` the inhibition was -0.36% (inactive). `COc1ccccc1Cc1nc(-c2ccc(C)cc2)no1` was tested, and the inhibition was 0.56% (inactive). `CS(=O)(=O)N(CC(=O)N1CCCCCC1)c1cccc(Cl)c1Cl` was tested, and the inhibition was -10.9% (inactive). For `C=CCc1c(C)nc2cc(-c3ccccc3)[nH]n2c1=O`, the inhibition was -0.1% (inactive). In the case of `COc1cc(COCC(O)CN2CCN(Cc3ccc4c(c3)OCO4)CC2)cc(OC)c1OC` (stereo not drawn), the inhibition is reported as 1.06% (inactive). In the case of `CN(C)c1ccc(-c2nnc(-c3cccnc3)o2)cc1`, the inhibition is reported as 10.3% (inactive). In the case of `COc1ccc(C2C3=C(CCCC3=O)N(CC(=O)O)C3=C2C(=O)CCC3)cc1`, the inhibition is reported as 5.23% (inactive). `NC(=O)c1c(NC(=O)c2ccccc2)sc2c1CCCC2` was tested, and the inhibition was 1.26% (inactive). With `Cc1ccc(-c2ccc(/C=C(\C#N)C(N)=S)o2)c([N+](=O)[O-])c1` the inhibition was 34% (active). In the case of `O=C(C1CCCO1)N1CCN(S(=O)(=O)c2ccc(Br)cc2)CC1` (stereo not drawn), the inhibition is reported as -7.44% (inactive). In the case of `COc1cc(/C=N/NC(=O)Cc2ccccc2)cc(OC)c1OC`, the inhibition is reported as 0.54% (inactive). For `Cc1cccn2c(=O)c3cc(C(=O)NCC4CCCO4)c(=N)n(Cc4ccc(F)cc4)c3nc12` (stereo not drawn), the inhibition was 5.3% (inactive). For `CCOC(=O)N1CCN(Cc2nc3cc(NC(=O)CC)ccc3n2CC)CC1`, the inhibition was -7.14% (inactive). In the case of `COc1ccc(CN2CCN(C(=O)CCC(=O)Nc3nnc(C(C)C)s3)CC2)cc1F`, the inhibition is reported as 0.79% (inactive). For `O=C(CN(Cc1ccccc1)C(=O)CCC(=O)Nc1ccccn1)NCCc1ccccc1`, the inhibition was 0.21% (inactive). In the case of `CCCOc1ccc(C2NC(=O)NC(c3ccccc3)=C2C(C)=O)cc1OCC` (stereo not drawn), the inhibition is reported as -0.97% (inactive). For `Oc1ccc(/C=N/NC2=NCCCCC2)c(O)c1`, the inhibition was 40.1% (active). In the case of `CCOc1ccccc1N1CCN(C(=S)Nc2ccc(S(N)(=O)=O)cc2)CC1`, the inhibition is reported as 9.49% (inactive). For `Cn1c(=O)c([N+](=O)[O-])c(Oc2ccccc2)c2ccccc21`, the inhibition was 24% (inactive). For `O=C(NCCN1CCOC1=O)C1CCC(=O)N(CCc2ccc(Cl)cc2)C1` (stereo not drawn), the inhibition was -13.3% (inactive). `OCCn1c(-c2ccccc2)csc1=Nc1ccccc1` was tested, and the inhibition was 44.3% (active). In the case of `Cc1nc2ccccc2nc1N/N=C/c1ccc(O)cc1O`, the inhibition is reported as 31.6% (active). For `CC(C)(C)NC(=O)NC(=O)COC(=O)C1c2ccccc2Oc2ccccc21`, the inhibition was 6.75% (inactive). With `COc1ccc(Cl)cc1NC(=O)CCS(=O)(=O)c1ccc(Br)cc1` the inhibition was -8.04% (inactive). `FC(F)(F)C1CCCN(c2nsc3ccccc23)C1` (stereo not drawn) was tested, and the inhibition was 76.9% (active). `COc1ccc(C(C)C)cc1S(=O)(=O)Nc1ncn[nH]1` was tested, and the inhibition was 8.59% (inactive). For `COc1cc(Cl)ccc1OCc1cc(C(=O)N2CC[C@@H]3CCCC[C@H]3C2)no1`, the inhibition was -8.61% (inactive). `CCCN1C2CCCC1CC(NC(=O)c1cccc(OC)c1)C2` (stereo not drawn) was tested, and the inhibition was -5.08% (inactive). For `C=CCNC(=O)c1ccccc1SCc1c(C)noc1C`, the inhibition was -1.38% (inactive). `O=C(CCN1C(=O)/C(=C/c2cccs2)SC1=S)NNC(=O)c1cccc(O)c1` was tested, and the inhibition was -2.41% (inactive). `CCOC(=O)C(CC)/C(C)=N\NC(=O)c1cccc(C)c1` (stereo not drawn) was tested, and the inhibition was -12.1% (inactive). For `S=c1[nH]nc(-c2ccco2)n1/N=C/c1ccccc1`, the inhibition was 19.4% (inactive). In the case of `O=C(CN1C(=O)NC2(CCCCC2)C1=O)NCCc1c[nH]c2ccccc12`, the inhibition is reported as 0.15% (inactive). `CCOc1ccc2nc(NC(=O)c3cc([N+](=O)[O-])ccc3N3CCOCC3)sc2c1` was tested, and the inhibition was -2.3% (inactive). `O=C(Nn1cnnc1)c1cc(Cl)ccc1Cl` was tested, and the inhibition was 54.6% (active). In the case of `N#Cc1ccc(C(c2ccc(C#N)cc2)n2cncn2)cc1`, the inhibition is reported as 51.3% (active). For `CN(Cc1ccccc1)CC(O)COc1ccc(CNCc2cc3ccccc3s2)cc1` (stereo not drawn), the inhibition was -3.49% (inactive). `Cc1c(C)n(Cc2ccc(Cl)cc2)c2ccc(C(=O)NCCCN3CCOCC3)cc12` was tested, and the inhibition was -3.58% (inactive). With `COc1ccc(-c2nonc2NC(=O)c2oc3ccc(F)cc3c2C)cc1OC` the inhibition was 2.64% (inactive). With `Cc1ccc(N(C(=O)CNC(=O)c2ccco2)C(C(=O)NC2CCCC2)c2ccncc2)cc1` (stereo not drawn) the inhibition was 0.63% (inactive). For `Cc1ccc(-n2c(N)c(C(=O)N3CCOCC3)sc2=S)c(C)c1`, the inhibition was 4.98% (inactive). For `O=C(CN1CCCC1)Nc1sc2c(c1C(=O)Nc1ccccc1)CCCC2`, the inhibition was 7.15% (inactive). `CN(C)c1ccc(C(CC(=O)O)C(=O)O)cc1` (stereo not drawn) was tested, and the inhibition was 33.2% (active). With `COC(=O)c1ccc(CN2C(=O)NC(c3ccccc3)(c3ccccc3)C2=O)o1` the inhibition was 0.97% (inactive). `C=CCNC(=S)NNc1ncnc2sc3c(c12)CC(C)(C)OC3` was tested, and the inhibition was 30.1% (active). `COc1ccc(S(=O)(=O)N2CCC(C(=O)NCCC(=O)NCc3cccc(OC)c3)CC2)cc1` was tested, and the inhibition was -4.58% (inactive). In the case of `Cc1cc(C(=O)N/N=C/c2ccc(O)c([N+](=O)[O-])c2)c(C)n1-c1ccc(F)cc1`, the inhibition is reported as 1.56% (inactive). `COc1ccccc1CNC(=O)c1ccc(CS(=O)(=O)c2ccccc2)o1` was tested, and the inhibition was -0.58% (inactive). For `COC(=O)c1ccc(OC(=O)c2cnccn2)cc1`, the inhibition was 5.19% (inactive). For `O=C(CSC(=S)N1CCOCC1)c1cc(Br)cc(Br)c1O`, the inhibition was 44.3% (active). In the case of `COc1ccc(CC(=O)Nc2nc(-c3ccc(F)c(F)c3)cs2)cc1OC`, the inhibition is reported as 0.44% (inactive). In the case of `O=[N+]([O-])c1ccc(O)c(/C=N/Nc2ccccc2[N+](=O)[O-])c1`, the inhibition is reported as -13% (inactive). In the case of `CC(=O)Nc1ccc(NC(=O)[C@@H](NC(=O)c2cccc(C)c2)C(C)C)cc1`, the inhibition is reported as -0.5% (inactive). With `CC(=O)c1cnc(Nc2nc(C)c3cc(C)ccc3n2)nc1C` the inhibition was 1.6% (inactive). For `COc1cc(/C=N/NC(=S)Nc2cccnc2)cc(OC)c1O`, the inhibition was 44.8% (active). For `O=C(CSc1ccc(/C=N/NC(=O)c2cccc(F)c2)o1)Nc1ccccc1`, the inhibition was 6.13% (inactive). With `COc1ccccc1CNS(=O)(=O)CC12CCC(CC1=O)C2(C)C` (stereo not drawn) the inhibition was 6.59% (inactive). In the case of `COc1cc(NC(=O)C2=CC(c3ccc(C)cc3)=NS(=O)(=O)N2C)cc(OC)c1OC`, the inhibition is reported as 13.1% (inactive). For `COc1ccc(C(=O)NC(=S)NNC(=O)c2c(-c3ccccc3)noc2C)cc1`, the inhibition was 5.86% (inactive). For `O=C(c1cccs1)N(Cc1cc2ccccc2[nH]c1=O)CC1CCCO1` (stereo not drawn), the inhibition was 2.59% (inactive). `Cc1csc(=NC(=O)c2ccccc2)n1CCO` was tested, and the inhibition was 4.05% (inactive). `Cc1ccc2occ(/C=N/NC(=O)c3ccccc3C)c(=O)c2c1` was tested, and the inhibition was 6.11% (inactive). With `Nn1cnnc1N/N=C/c1cc([N+](=O)[O-])c(Cl)cc1Cl` the inhibition was 30% (active). For `COc1cc(/C=N\Nc2ccc([N+](=O)[O-])cn2)ccc1OCC(=O)O`, the inhibition was 43.1% (active). `CN(C)c1ccc(N/C=C/C(=O)C(F)(F)F)cc1` was tested, and the inhibition was 29.1% (active). For `Cc1nc2ccc(S(=O)(=O)NC(C(=O)N3CCCCCC3)C(C)C)cc2s1` (stereo not drawn), the inhibition was -0.39% (inactive). `CC(=O)c1cccc(NC(=O)C2COc3ccccc3O2)c1` (stereo not drawn) was tested, and the inhibition was -8.5% (inactive). For `O=S(=O)(c1ccc(Cl)cc1)N1CCCN(c2ccc(C(F)(F)F)cn2)CC1`, the inhibition was -1.37% (inactive). With `c1ccc(-c2ccc3c(c2)NC(C2Nc4cc(-c5ccccc5)ccc4O2)O3)cc1` (stereo not drawn) the inhibition was 42.1% (active). With `CCOC(=O)CSc1nnc(NC(=O)C2CC(=O)N(c3ccc(F)cc3)C2)s1` (stereo not drawn) the inhibition was -0.3% (inactive). With `CCOc1cc(/C=C2\SC(N3CCCC(C)C3)=NC2=O)ccc1O` (stereo not drawn) the inhibition was 9.44% (inactive). In the case of `O=C(COc1ccccc1Cl)N1CCCCCCC1`, the inhibition is reported as 5.5% (inactive). In the case of `COc1ccccc1N1CCN(/N=C/c2ccc(O)cc2O)CC1`, the inhibition is reported as 9.99% (inactive). For `Cc1ccc(S(=O)(=O)N(CC(=O)NN=C2CCN(C)CC2)c2ccc(F)cc2)cc1`, the inhibition was -4.43% (inactive). `O=C(Nc1nsc(-c2ccccc2)n1)c1ccncc1` was tested, and the inhibition was -9.47% (inactive). For `O=C(Nc1ncc([N+](=O)[O-])s1)C1COc2ccccc2O1` (stereo not drawn), the inhibition was 12% (inactive).
